Common to all, as to test: NP40-soluble protein abundance relative to vehicle (solubility fold change) (ratio); higher = more soluble protein in presence of ATP
One assay has as its target T1, I3L0H8|Q9NUU7|Q9NUU7-2 (UniProt Q9NUU7).
T1 sequence (whole entry): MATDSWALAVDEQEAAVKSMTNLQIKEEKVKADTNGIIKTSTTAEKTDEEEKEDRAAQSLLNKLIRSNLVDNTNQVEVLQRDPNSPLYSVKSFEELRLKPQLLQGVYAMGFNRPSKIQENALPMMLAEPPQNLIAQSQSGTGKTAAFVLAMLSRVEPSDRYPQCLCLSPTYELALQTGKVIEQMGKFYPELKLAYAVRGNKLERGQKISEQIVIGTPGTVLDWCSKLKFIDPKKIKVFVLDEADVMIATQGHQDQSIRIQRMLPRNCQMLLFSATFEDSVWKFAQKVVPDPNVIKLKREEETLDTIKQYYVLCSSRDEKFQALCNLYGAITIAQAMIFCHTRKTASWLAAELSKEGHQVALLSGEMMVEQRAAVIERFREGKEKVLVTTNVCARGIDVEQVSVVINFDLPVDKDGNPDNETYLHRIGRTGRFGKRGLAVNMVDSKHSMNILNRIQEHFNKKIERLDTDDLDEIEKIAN
The method in brief: (§1)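 Values are fold changes against the detergent-processed vehicle, based on vsn-normalised intensities. Jurkat crude lysate was treated at eight concentrations from 0.1 to 10 mM (10 min at room temperature, then 3 min at 37 °C), solubilised with 0.8% NP40 and benzonase, ultracentrifuged and analysed by TMT-labelled LC-MS/MS over three independent experiments.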

The next assay has as its target T2, J3KPS0|Q9NXW2 (UniProt Q9NXW2).
T2 sequence (whole entry): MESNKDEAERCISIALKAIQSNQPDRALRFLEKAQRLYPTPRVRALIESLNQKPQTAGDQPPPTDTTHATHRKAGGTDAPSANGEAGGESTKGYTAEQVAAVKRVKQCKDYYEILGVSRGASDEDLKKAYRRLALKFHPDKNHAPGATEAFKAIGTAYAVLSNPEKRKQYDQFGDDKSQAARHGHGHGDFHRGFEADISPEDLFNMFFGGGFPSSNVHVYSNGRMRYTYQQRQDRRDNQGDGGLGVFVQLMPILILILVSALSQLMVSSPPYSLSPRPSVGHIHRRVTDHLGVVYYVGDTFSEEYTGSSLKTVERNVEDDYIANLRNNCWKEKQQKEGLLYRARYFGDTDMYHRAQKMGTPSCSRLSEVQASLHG
The gist of the method:
as §1

Another assay has as its target T3, SNAP23 (UniProt O00161).
T3 sequence (whole entry): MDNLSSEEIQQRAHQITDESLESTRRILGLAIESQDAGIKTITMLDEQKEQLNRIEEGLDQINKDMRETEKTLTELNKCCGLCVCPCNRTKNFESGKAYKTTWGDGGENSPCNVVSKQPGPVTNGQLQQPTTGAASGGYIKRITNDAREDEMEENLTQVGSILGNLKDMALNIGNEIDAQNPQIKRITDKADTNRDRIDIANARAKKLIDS
The method in brief: as §1

The target of the next assay is T4, UniProt O14966|O14966-2.
T4 sequence (whole entry): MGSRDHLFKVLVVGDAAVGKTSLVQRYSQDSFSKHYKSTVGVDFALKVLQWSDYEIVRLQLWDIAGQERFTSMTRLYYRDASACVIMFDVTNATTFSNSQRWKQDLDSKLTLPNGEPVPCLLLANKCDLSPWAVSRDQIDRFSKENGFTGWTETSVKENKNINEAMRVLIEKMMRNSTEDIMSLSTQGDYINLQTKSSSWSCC
The method in brief: as §1

± gives the standard deviation of the averaged measurements. The full data set covers some 6,500 targets. This sample favours those with the largest changes.

As to `Nc1ncnc2c1ncn2[C@@H]1O[C@H](COP(=O)(O)OP(=O)(O)OP(=O)(O)O)[C@@H](O)[C@H]1O` [adenosine triphosphate], the NP40-soluble protein abundance worked out at 1.03 ± 0.02 in the assay with I3L0H8|Q9NUU7|Q9NUU7-2 (concentration: 1mM); 1.03 ± 0.028 in the assay with I3L0H8|Q9NUU7|Q9NUU7-2 (concentration: 2mM); 1 ± 0.03 with I3L0H8|Q9NUU7|Q9NUU7-2 (concentration: 4mM); 1.02 ± 0.058 with I3L0H8|Q9NUU7|Q9NUU7-2 (concentration: 6mM); 1.02 ± 0.012 in the assay with I3L0H8|Q9NUU7|Q9NUU7-2 (concentration: 8mM); 1.02 ± 0.013 with I3L0H8|Q9NUU7|Q9NUU7-2 (concentration: 10mM). Moreover, the NP40-soluble protein abundance with J3KPS0|Q9NXW2 (concentration: 1mM) is 0.902 ± 0.035; in the assay with J3KPS0|Q9NXW2 (concentration: 2mM) it was 0.898 ± 0.056; with J3KPS0|Q9NXW2 (concentration: 4mM) it was 0.867 ± 0.058; in the assay with J3KPS0|Q9NXW2 (concentration: 6mM) it was 0.846 ± 0.12; with J3KPS0|Q9NXW2 (concentration: 8mM), 0.845 ± 0.11; with J3KPS0|Q9NXW2 (concentration: 10mM), 0.833 ± 0.1. For the same molecule, the NP40-soluble protein abundance turned out to be 0.944 ± 0.077 in the assay with SNAP23 (concentration: 1mM); 0.947 ± 0.024 with SNAP23 (concentration: 2mM); 0.943 ± 0.021 in the assay with SNAP23 (concentration: 4mM); 1 ± 0.061 with SNAP23 (concentration: 6mM); 0.921 ± 0.02 in the assay with SNAP23 (concentration: 8mM); 0.883 ± 0.03 in the assay with SNAP23 (concentration: 10mM). For the same molecule, the NP40-soluble protein abundance amounted to 0.995 ± 0.072 in the assay with UniProt O14966|O14966-2 (concentration: 1mM); 1.01 ± 0.075 with UniProt O14966|O14966-2 (concentration: 2mM); 0.958 ± 0.099 with UniProt O14966|O14966-2 (concentration: 4mM); 1.03 ± 0.09 in the assay with UniProt O14966|O14966-2 (concentration: 6mM); 0.99 ± 0.1 with UniProt O14966|O14966-2 (concentration: 8mM); 1.01 ± 0.04 in the assay with UniProt O14966|O14966-2 (concentration: 10mM).

For the origin of these results see the supplement of paper PMC6411743.
